Assay outcomes from PubChem BioAssay.
Only some compounds are listed: those with a hit (about 21% of all), similar ones and a draw of the others.
Pf growth 48h – P. falciparum growth inhibition at 48 hours (one generation) | Potency, µM (series often up to 28.7 µM), for the others: at the top dose activity change, negative = inhibition, usual class: inhibitors | P. falciparum luciferase growth in erythrocytes, 48 h | AID 504832 | actives 5.9% (n = 310,000); further: potency means the concentration at half of the fitted maximal effect; on the % scale 0 is the no-effect control and ±100 the full control effect
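Parasite viability was followed by luminescence of a genomically integrated firefly luciferase. Cultures held 0.1% parasitemia at 2% hematocrit (final), incubated under 5% CO2 at 37 C.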
NS1 inh – influenza NS1 inhibition | Potency, µM (doses to about 46.1 µM), for the others: at the highest dose activity, positive = more growth | AID 2326 | actives 0.4% (n = 270,000); calls by dose curve; further: potency means the concentration at half of the fitted maximal effect; actives are rising curves; nearly all actives have a fitted effect of over 50% in size
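S. cerevisiae expressing influenza A NS1, grown in glucose, washed, then diluted 1:100 into pH 6.0 -URA galactose medium with 23 nl compound. Growth recovery read as OD600; NS1-free strain serves as control.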
Sm TGR inh – blocks Schistosoma mansoni thioredoxin glutathione reductase; Q962Y6; purified TGR, DTNB reduction, TNB absorbance 405 nm; Potency, µM (series often up to 114 µM), for the others: top-dose activity change, negative = inhibition, hits mostly inhibitors; actives 3% (n = 360,000); further: potency means the concentration at half of the fitted maximal effect; on the % scale 0 is the no-effect control and ±100 the full control effect; nearly all actives have a fitted effect of over 60% in size
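TGR 20 nM + NADPH 100 uM (dispensed conc.), cpd preinc 15 min RT; start with NADPH (500 uM addition) then DTNB (15 mM addition). Kinetic TNB absorbance, 405 nm filter. Four-parameter Hill fit across titration.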
Shiga inhibitor – blocks Shiga toxin action in Vero cells. Vero cells, Shiga toxin protein synthesis inhibition reporter. inhibition, % at 38.7 µM. actives 9.2% (n = 290,000). AID 2315; in the data active means inhibition mostly above about 28%, no sharp cut-off; inactive means mostly below about 43%; further: 0% is about no effect
Pf growth 96h – P. falciparum growth inhibition at 96 hour, primary screen for plastid delayed-death inhibitors; actives 6.9% (n = 320,000); Potency, µM (highest dose often 28.7 µM), without a hit: top-dose activity change, negative = inhibition, usual class: inhibitors; P. falciparum luciferase reporter growth, 96 h; further: potency means the concentration at half of the fitted maximal effect; on the % scale 0 is the no-effect control and ±100 the full control effect
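Cell-based qHTS: luciferase-tagged P. falciparum in erythrocytes (2% hematocrit, 0.05% parasitemia final) incubated with compounds for 96 hours, 37 C, 5% CO2; luciferase detection reagent then added and luminescence measured.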
CHX counter – affects cycloheximide protein synthesis inhibition readout, counter-screen | max response, % | cell reporter, cycloheximide protein synthesis inhibition counterscreen | AID 2314 | actives 12% (n = 300,000); in the data active means max response mostly above about 13%, no sharp cut-off; inactive means mostly below about 14%; further: read at 38.3 µM for the half of the compounds with a filed dose; 0% is about no effect
Active calls of the source: *. Unless noted, the call rests on the fitted dose curve; in most records, active means well fitted curve in the direction sought with a large enough effect; inconclusive means small, poorly fitted or top-dose-only effect, or another doubt; inactive means no such curve, though single readings can be large; an effect the other way counts as inactive or inconclusive.

Results for COc1ccc(CCC(=O)Nc2c(C)n(C)n(-c3ccccc3)c2=O)cc1 ?
Pf growth 48h: 15%; Sm TGR inh: -6%; Shiga inhibitor: 7; Pf growth 96h: -30%; CHX counter: -7

Results for CC(C)n1ncc2c(C(=O)NCCc3ccc(F)cc3)cc(C3CC3)nc21 ?
Pf growth 48h: 9.3µM*; Sm TGR inh: 6%; Pf growth 96h: inconclusive

How did CCn1nc(C)c(/C=N/NC(=O)CSc2ccccn2)c1C do in these assays?
Pf growth 48h: 32%; NS1 inh: -1%; Sm TGR inh: -3%; Shiga inhibitor: 63*; Pf growth 96h: 15%; CHX counter: 32*

How did CCc1ccc(NC(=O)Cc2c(C(=O)O)n(C)c3ccccc23)cc1 do in these assays?
Pf growth 48h: 27%; Sm TGR inh: 1%; Shiga inhibitor: -5; Pf growth 96h: 109%; CHX counter: 10

Results for CCOc1ccc(N2C(=O)CC(N(Cc3ccco3)C(=O)CC)C2=O)cc1 (stereo unspecified) ?
Pf growth 48h: -2%; NS1 inh: -1%; Shiga inhibitor: -6; Pf growth 96h: inconclusive; CHX counter: -5

What do the screens show for `CC1CCC(C(C)C)C(OCC(O)CN2CCN(Cc3ccccc3)CC2)C1` (stereo unspecified)?
Pf growth 48h: 12µM*; NS1 inh: -53%; Sm TGR inh: 12%; Shiga inhibitor: -9; Pf growth 96h: inconclusive; CHX counter: -3

Results for CCCCn1c(N)c(N(CCOC)C(=O)c2cc(-c3ccc(C)cc3)nc3ccccc23)c(=O)[nH]c1=O ?
Pf growth 48h: inconclusive; Sm TGR inh: -4%; Pf growth 96h: 12µM*

What do the screens show for `CC(=O)Nc1cccc(N2C(=O)CC(Cc3ccccc3)C2=O)c1` (stereo unspecified)?
Pf growth 48h: 10%; NS1 inh: 0%; Sm TGR inh: -20%; Shiga inhibitor: 5; Pf growth 96h: inconclusive; CHX counter: -6

Results for CCc1cccc(NC(=O)Cn2c(=O)n(CCCCCC(=O)NCc3ccc(F)cc3)c(=O)c3sccc32)c1 ?
Sm TGR inh: -9%

What do the screens show for `Cc1ccc(-n2c(C)cc(C(=O)CN3CCOCC3)c2C)cc1C`?
Pf growth 48h: -10%; Sm TGR inh: -19%; Shiga inhibitor: 32; Pf growth 96h: 13%; CHX counter: 21

Results for CN(c1cccc(Cl)c1)S(=O)(=O)c1cccc(C(=O)Nc2ccc3c(c2)CCC3)c1 ?
Pf growth 48h: inconclusive; NS1 inh: inconclusive; Sm TGR inh: 7%; Shiga inhibitor: 47*; Pf growth 96h: inconclusive; CHX counter: 30*

What do the screens show for `CCn1c(=O)c2c(nc3n2CCCN3CCc2ccc(OC)c(OC)c2)n(C)c1=O`?
Pf growth 48h: inconclusive; NS1 inh: -2%; Sm TGR inh: -5%; Shiga inhibitor: 3; Pf growth 96h: inconclusive; CHX counter: 6

Results for Cc1ccc2[nH]c(=O)c(CN(Cc3cccnc3)C(=S)NCCCN(C)C)cc2c1 ?
Pf growth 48h: 15µM*; NS1 inh: 3%; Sm TGR inh: inconclusive; Shiga inhibitor: -15; Pf growth 96h: 6%; CHX counter: 1

Results for O=C1CC(c2ccc(O)c(O)c2)Oc2cc(O)cc(O)c21 (stereo unspecified) ?
Pf growth 48h: 35%; NS1 inh: 4%; Sm TGR inh: 40µM*; Shiga inhibitor: 19; Pf growth 96h: inconclusive; CHX counter: -2

What do the screens show for `OCCOc1ccc(CN2CCCC(N3CCN(c4ccc(F)cc4)CC3)C2)cc1` (stereo unspecified)?
Pf growth 48h: -36%; NS1 inh: 9%; Sm TGR inh: -39%; Shiga inhibitor: -2; Pf growth 96h: 358%; CHX counter: -2

What do the screens show for `COC(=O)[C@@]1(OC)C[C@@H]2O[C@@]1(C)n1c3ccccc3c3c4c(c5c6ccccc6n2c5c31)C(=O)N(C)C4`?
Shiga inhibitor: inactive; CHX counter: 2

Results for O=C(c1ccc(-n2cccn2)cc1)N1CCc2ccccc2C1 ?
Pf growth 48h: 38%; NS1 inh: -61%; Sm TGR inh: 4%; Shiga inhibitor: 34; Pf growth 96h: 57%; CHX counter: 24*

Results for Cc1ccc(-c2c(C(=O)N/N=C/c3ccc4c(c3)OCO4)nnn2-c2nonc2N)cc1 ?
Pf growth 48h: inconclusive; NS1 inh: 18%; Sm TGR inh: -12%; Shiga inhibitor: -11; Pf growth 96h: inconclusive; CHX counter: -4

How did O=C(Cn1ccc2ccccc2c1=O)Nc1ccc2c(c1)OCO2 do in these assays?
Pf growth 48h: 27%; NS1 inh: 5%; Sm TGR inh: 3%; Shiga inhibitor: 0; Pf growth 96h: inconclusive; CHX counter: 5

Results for COC(=O)/C=C/c1ccc(-n2cncn2)cc1 ?
Pf growth 48h: 51%; Sm TGR inh: 1%; Shiga inhibitor: 32; Pf growth 96h: inconclusive; CHX counter: 23*

What do the screens show for `Cc1ccc(NC(=O)CSCC(=O)Nc2ccc(N3CCOCC3)c(Cl)c2)cc1`?
Pf growth 48h: inconclusive; NS1 inh: 0%; Sm TGR inh: -4%; Shiga inhibitor: 41; Pf growth 96h: -26%; CHX counter: 1

What do the screens show for `Cc1nn(-c2ccccc2)c2c1C(c1ccc(O)c(O)c1)N1C(=N2)C(Nc2ccccc2)=Nc2ccccc21` (stereo unspecified)?
Pf growth 48h: 10µM*; NS1 inh: inconclusive; Sm TGR inh: 0%; Shiga inhibitor: -9; Pf growth 96h: 10µM*; CHX counter: -1

Results for CCOC(=O)N1CCN(C(=O)c2ccc3c(c2)N(C)C(=O)/C(=C\c2ccc(OCC)c(OC)c2)S3)CC1 ?
Pf growth 48h: 1.2µM*; NS1 inh: -2%; Sm TGR inh: -2%; Shiga inhibitor: 10; Pf growth 96h: 52%; CHX counter: 13

Results for Cc1ccc(Cl)cc1N1CCN(S(=O)(=O)c2ccc3c(c2)NC(=O)C(C)C(=O)N3)CC1 (stereo unspecified) ?
Pf growth 48h: -2%; NS1 inh: 15%; Sm TGR inh: 79µM*; Shiga inhibitor: -7; Pf growth 96h: inconclusive; CHX counter: -5

How did CC1CCc2sc(C(=O)NNS(=O)(=O)c3ccc(F)c(F)c3F)cc2C1 (stereo unspecified) do in these assays?
Pf growth 48h: 5%; Sm TGR inh: 0%; Pf growth 96h: 21%

Results for CN(C)C(CNC(=O)CNC(=O)c1ccc(Br)cc1)c1ccccc1 (stereo unspecified) ?
Pf growth 48h: 0%; Sm TGR inh: -19%; Shiga inhibitor: 2; Pf growth 96h: inconclusive; CHX counter: 2

Results for CCOC(=O)c1ccc(NCCOC)c([N+](=O)[O-])c1 ?
Pf growth 48h: 86%; NS1 inh: -3%; Sm TGR inh: 9%; Shiga inhibitor: 88*; Pf growth 96h: 6%; CHX counter: 40*

Results for Cn1c2ccccc2c2nnc(SCC(N)=O)nc21 ?
Pf growth 48h: 32%; NS1 inh: 5%; Sm TGR inh: -15%; Shiga inhibitor: -5; Pf growth 96h: 1%; CHX counter: -4

How did O=C(CNC(=O)c1ccccc1)N/N=C/c1ccccc1Cl do in these assays?
Pf growth 48h: 12%; Sm TGR inh: 6%; Shiga inhibitor: 59; Pf growth 96h: inconclusive; CHX counter: 14

How did Cc1occc1C(=O)OCC(=O)Nc1ccc(F)cc1 do in these assays?
Pf growth 48h: 76%; NS1 inh: -18%; Sm TGR inh: -17%; Shiga inhibitor: 75; Pf growth 96h: 101%; CHX counter: 36*
